Screens: PubChem BioAssay, National Center for Advancing Translational Sciences (NCATS)
TGFb inhibitor = qHTS for Inhibitors of TGF-b. hit rate 1.2% among 410,000. Potency, µM (series often up to 46.1 µM), actives largely listed as inhibitors. HepG2 CAGA-GFP TGF-b/SMAD3 reporter, GFP fluorescence, 18 h; TGF-beta stimulated, 500 pg/mL final; also: nearly all actives have a fitted effect of over 65% in size
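Using HEPG2 CAGA-GFP reporter cells at 1000 cells/well, we pinned test compounds, stimulated with recombinant TGF-beta (500 pg/mL final) and measured total well GFP after 18 h.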
HepG2 viability = qHTS for Inhibitors of TGF-b: Cytotox Counterscreen; Potency, µM (series often up to 46.1 µM), most hits filed as cytotoxic; hit rate 0.76% among 410,000; HepG2 CAGA-GFP viability, ATP luminescence, 18 h
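HepG2 CAGA-GFP cells (1000/well, DMEM with 1% FBS) received compound, then TGF-beta at 500 pg/mL final, and were incubated 18 hours at 37 degrees C. Viability was read by CellTiter-Glo luminescence. Media-only wells were set as complete cell-killing and DMSO as no toxicity.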
A549 viability = Nrf2 qHTS screen for inhibitors: counterscreen for cytotoxicity. A549 ARE-Fluc cells, CellTiter-Fluor viability, 18-24 h. Potency, µM (top dose mostly 46 µM), actives largely listed as inhibitors. hit rate 0.16% among 390,000. AID 504648, 2011
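Cytotoxicity counterscreen: CellTiter-Fluor fluorescence was measured in A549 ARE_Fluc cells after 18-24 h of compound exposure in a concentration series. The subsequent BugLite luminescent read reports ARE-luciferase activity.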
Nrf2 inh = Nrf2 qHTS screen for inhibitors; Potency, µM (doses to about 46 µM), usual class: inhibitors; hit rate 2.1% among 360,000; A549 ARE-Fluc reporter, luciferase luminescence, 18-24 h; AID 504444, 2011; also: nearly all actives have a fitted effect of over 60% in size
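In this cell-based qHTS, ARE-driven firefly luciferase in A549 cells reports Nrf2 activity; the luminescent signal after BugLite lysis is the measured value, with a prior CellTiter-Fluor read for cell health.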
Nrf2 activator = qHTS of Nrf2 Activators. AREc32 ARE-luciferase reporter (MCF7-derived line), luminescence, 24 h. Potency, µM (titrated, usually from 46.1 µM), hits mostly activators. hit rate 0.31% among 410,000; also: nearly all actives have a fitted effect of over 65% in size
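AREc32 cells carrying an ARE-driven firefly luciferase reporter were seeded at 1000 cells/well in OPTI-MEM with 5% FBS, then exposed to compound for 24 hr at 37 deg C. Luminescence was read with Steady-Glo after 30 min at RT.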
Each line names hits and unclear results; the compound was inactive in the other large screens. Shown are actives, neighbours in structure and some others; about 3.6% of the full set was active somewhere. Calls follow the shape of the dose curve; as a rule, active = well fitted curve in the direction sought with a large enough effect; inconclusive = small, poorly fitted or top-dose-only effect, or another doubt; inactive = no such curve, though single readings can be large; an effect the other way counts as inactive or inconclusive.

Oc1ccc(CCc2ccccc2)c2cccnc12	Nrf2 inh inconclusive (no result: TGFb inhibitor, HepG2 viability, Nrf2 activator)
O=c1c2ccccc2c(-c2ccc(O)cc2)nn1-c1cccc(C(F)(F)F)c1	TGFb inhibitor inconclusive, Nrf2 inh 23µM
CC(C)(C)[C@H](N)C(=O)N[C@H]1CCC2C3CC=C4C[C@@H](O)CC[C@]4(C)C3CC[C@@]21C (some centres not stated)	TGFb inhibitor 14µM, A549 viability inconclusive, Nrf2 inh inconclusive
Cc1ccccc1C(=O)NCC(C)NC(=O)c1ccccc1C (configuration not stated)	none
Cc1ccc(C)c(Nc2nnc(-c3ccc(C)c(S(=O)(=O)NCC4CCCO4)c3)c3ccccc23)c1 (configuration not stated)	TGFb inhibitor inconclusive, Nrf2 inh 23µM
O=C(NCc1ccc(F)cc1)C(c1ccccc1)c1ccccc1	none
COc1cc(NS(=O)(=O)c2c(C)nc3sc(C)c(C)n3c2=O)cc(OC)c1	none
Cc1nn(-c2ccccc2)c(Cl)c1/C=N/NC(=O)c1cccnc1	none
CO[C@H]1CC[C@@]2(C)[C@@H](CC[C@@H]3[C@@H]2CC[C@@]2(C)[C@H]3C[C@H](C(=O)O)O[C@]23CCCO3)C1	HepG2 viability 16µM
O=C(Nc1ccc(F)c(Cl)c1)C1Cc2c(-c3ccco3)ccnc2O1 (configuration not stated)	TGFb inhibitor 13µM (no result: A549 viability, Nrf2 inh)
CCCc1ccc(OC(C)c2nc(-c3ccc(-n4cccc4)cc3)no2)cc1 (configuration not stated)	TGFb inhibitor inconclusive, Nrf2 inh 23.1µM
CCC(Oc1ccccc1)C(=O)Nc1ccc(S(=O)(=O)NCC2CCCO2)cc1 (configuration not stated)	Nrf2 inh inconclusive (no result: A549 viability)
Cc1ccc(B(O)O)cc1	none (no result: Nrf2 activator)
O=C(CCCN1C(=O)/C(=C/c2ccccc2Cl)SC1=S)NNC(=O)c1cccnc1	Nrf2 inh inconclusive
CCOC(=O)c1c(CC(C)C)csc1NC(=O)CCl	HepG2 viability 20µM, Nrf2 activator inconclusive
CC(=O)c1cccc(N(C(=O)c2ccco2)C(C(=O)NC2CCCC2)c2ccc(N3CCOCC3)cc2)c1 (configuration not stated)	none
C[C@@H](NC(=O)c1nc[nH]c1C(=O)N[C@@H](CCCCNC(=O)OC(C)(C)C)C(=O)OC(C)(C)C)c1ccccc1	TGFb inhibitor inconclusive, A549 viability inconclusive, Nrf2 inh 16µM
Cc1nn(C)c(C)c1NS(=O)(=O)c1ccc(N2CCCC2=O)cc1	Nrf2 inh 15µM
COc1ccc(C(=O)NC(=S)Nc2ccc(CN3CCOCC3)cc2)cc1Br	TGFb inhibitor 11.2µM
COc1ccc(C=C2CS(=O)(=O)CC(=Cc3ccc(OC)cc3)C2=O)cc1	TGFb inhibitor 5µM, Nrf2 activator inconclusive (no result: A549 viability, Nrf2 inh)
O=C(N/C=N/OCc1ccc(Cl)cc1Cl)NOCc1ncc(C(F)(F)F)cc1Cl	TGFb inhibitor inconclusive, Nrf2 inh inconclusive
CC(C)(C)OC(=O)NCCCC[C@H](NC(=O)c1[nH]cnc1C(=O)Nc1ccc(Cl)cc1)C(=O)OC(C)(C)C	TGFb inhibitor 14µM, A549 viability inconclusive, Nrf2 inh inconclusive
Cc1oc(-c2ccccc2Cl)nc1CS(=O)(=O)CC(=O)NC(C)CCc1ccccc1 (configuration not stated)	TGFb inhibitor 10µM
Cc1ccc(N2C(=O)c3cccc4c(Oc5ccccc5[N+](=O)[O-])ccc(c34)C2=O)c(C)c1	Nrf2 inh inconclusive
COc1ccc(C2C3C=CCCC3(C)C(=O)N2Cc2ccccc2)cc1Cl (configuration not stated)	TGFb inhibitor 14µM, Nrf2 inh inconclusive (no result: Nrf2 activator)
CCc1nc2c(OCC3CCCCC3)cccn2c1N(C)C(=O)c1ccc(OC)cc1	TGFb inhibitor inconclusive (no result: A549 viability, Nrf2 inh)
COc1ccccc1NC(=O)C(=O)N/N=C/c1cccs1	Nrf2 inh inconclusive, Nrf2 activator 11µM
Cc1ccc(C)c(N2CCN(C(=O)c3ccc(Cn4c(=O)[nH]c5ccccc5c4=O)cc3)CC2)c1	TGFb inhibitor inconclusive, Nrf2 inh 7.31µM
C=CCSc1nc(-c2ccccc2)c2cc(Cl)ccc2n1	TGFb inhibitor inconclusive (no result: Nrf2 inh)
CC(=O)N1CCSc2ccc(S(=O)(=O)NCCc3ccc(Cl)cc3)cc21	Nrf2 inh 15µM
OC(c1ccc(F)cc1)c1nc(-c2cncnc2)cs1 (configuration not stated)	HepG2 viability 3.55µM (no result: A549 viability, Nrf2 inh)
OC(CNCc1ccccc1)Cn1ccc2ccccc21 (configuration not stated)	none
Cc1sc2ncnc(N3CCC(C(=O)Nc4cc(C(F)(F)F)ccc4OCC(F)(F)F)CC3)c2c1C	TGFb inhibitor inconclusive
O=C(c1ccc(Cl)cc1)N1CCC2CC1c1cc(-c3ccccc3)ccc12 (configuration not stated)	TGFb inhibitor 20µM, A549 viability inconclusive
COc1ccccc1N1CCN(C(=O)Cn2ncc3c(=O)oc4ccccc4c32)CC1	TGFb inhibitor inconclusive
CCN(CC)C(=O)c1nn(-c2ccccc2)c2c1C1CCC2(C)C1(C)C (configuration not stated)	TGFb inhibitor inconclusive, Nrf2 inh 16µM
Cc1ccc(S(=O)(=O)c2ccc([N+](=O)[O-])o2)cc1	TGFb inhibitor 10µM, A549 viability inconclusive, Nrf2 activator inconclusive
COc1ccc(CCNc2nc(C)nc3c2oc2ccccc23)cc1OC	A549 viability inconclusive, Nrf2 inh 18.4µM
CC(C)N1CCc2c(sc(NC(=O)c3cc(-c4cccs4)nc4ccccc34)c2C(N)=O)C1	HepG2 viability 18µM
CCCCNC(=O)C1CCC(CNc2nc(=S)[nH]c3ccccc23)CC1 (configuration not stated)	TGFb inhibitor inconclusive
C=CCOc1ccc(/C=C/C(=O)OCC(=O)N2CCC(c3ccccc3)=N2)cc1	Nrf2 inh 21µM
Cc1ccc(CN2CC(=O)N3[C@H]4c5cc(Cl)ccc5OC[C@@H]4[C@H](c4ccccc4)[C@]3(C)C2=O)cc1	none
COc1ccc(C2CC(c3ccccc3)=NN2C(=O)COC(=O)c2cnc(Cl)c(Cl)c2)cc1 (configuration not stated)	none
Cc1ccc(C)c(N2CCN(C(=O)C3CCCN(S(=O)(=O)c4c(C)noc4C)C3)CC2)c1 (configuration not stated)	TGFb inhibitor inconclusive, Nrf2 inh 16µM
O=C(Nc1ccc(F)cc1)c1cccc(N2C(=O)C3C4C=CC(C5CC45)C3C2=O)c1 (configuration not stated)	Nrf2 inh 15µM
COCCOC(=O)C1=C(C)NC(SCC(=O)NC(C)(C)C)=C(C#N)C1c1ccco1 (configuration not stated)	none
CC1CCC(n2c(=S)[nH]c3ccccc3c2=O)CC1 (configuration not stated)	none
CC(C)(C)C1CCc2c(sc(NC(=O)CCC(=O)O)c2C(=O)Nc2ccccc2C(F)(F)F)C1 (configuration not stated)	TGFb inhibitor inconclusive, HepG2 viability 16µM, A549 viability inconclusive, Nrf2 inh 18µM
COc1ccc(-c2cc(C(F)(F)F)nc(S(=O)(=O)CCCC(=O)Nc3ccccc3C(F)(F)F)n2)cc1OC	TGFb inhibitor 2.8µM, Nrf2 activator inconclusive
CC(=O)Cc1cc(O)c2ccccc2c1OC(=O)c1ccccc1	TGFb inhibitor inconclusive, HepG2 viability 20µM
CCOc1ccc2nc(NC(=O)C3CCCN(S(=O)(=O)c4c(C)noc4C)C3)sc2c1 (configuration not stated)	Nrf2 inh 21µM
Cc1cc(C)c(NC(=O)Cn2c(=O)n(Cc3ccc(C(=O)NCc4ccc5c(c4)OCO5)cc3)c(=O)c3ccccc32)c(C)c1	Nrf2 inh 15µM
c1coc(CNc2nc(NCc3ccco3)c3ccccc3n2)c1	TGFb inhibitor 0.71µM (no result: A549 viability, Nrf2 inh, Nrf2 activator)
